# The list is not random: actives were taken first. Their share in the collection is about 0.44%.
# YopH inh: YopH (Yersinia) phosphatase inhibition. inhibition, % (no concentration beside the values). 0.16% of 140,000 active. AID 898. fluorescence Ex485/Em525; in the data active means inhibition above about 50%
# RmlCD inh mix: inhibitors of RmlC and RmlD coupled enzymes; RmlC/RmlD coupled enzyme inhibition, 384-well mixture HTS; inhibition, % at 5.5 µM; 0.39% of 110,000 active; in the data active means inhibition above about 30%, passing the limit was not always enough
# RmlCD fluor art: shows fluorescent artifact in RmlC/RmlD assay, dose-response counter-screen | AID 1696 | RmlC/RmlD assay fluorescence artifact counter-screen | shares compounds with RmlCD inh mix | 96% of 360 active | calls only; call rule not given here;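 further: compound alone with no enzyme and no substrates present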
# * marks the source's active call; other numbers are inactive results; nt = not tested or not shown; + = active, no number.
SMILES,YopH inh,RmlCD inh mix,RmlCD fluor art
CCOC(=O)CN1C=C(c2ccc3ccccc3n2)C(C[N+](=O)[O-])c2ccccc21 (stereo unspecified),-9,47*,+
Cn1c2ccccc2c(=O)n2c(=O)c3ccccc3cc12,101*,13,nt
O=C(NNC(=O)c1cc(-c2ccccc2)n(-c2ccccc2)n1)c1cccc([N+](=O)[O-])c1,-14,nt,nt
CCCc1cc(=O)oc2cc(C)c(CN3CCCC3)c(O)c12,-52,nt,nt
CCNc1nc(ON=C(C)C)nc(N(C)C)n1,-35,nt,nt
COCCNC(=O)c1c(NC(=O)c2ccco2)n(Cc2ccccc2)c2nc3ccccc3nc12,-13,-45,nt
Cn1cnnc1SCC(=O)Nc1cc(S(=O)(=O)N2CCCCCC2)ccc1Cl,-8,nt,nt
Cc1cc(=O)oc2c(CN3CCC(C)CC3)c(O)c(Cl)cc12,2,149*,+
Nc1ccc(-c2nc3c(Cl)c(N)ccc3[nH]2)cc1,-11,116*,+
Cc1cccc(NC(=O)c2nc[nH]c2C(=O)NCC(=O)OC(C)(C)C)c1,nt,-7,nt
CC(C)(C)N1C(=O)Cc2c1nc(N)c1c(N)nc(N3CCCCC3CO)c(C#N)c21 (stereo unspecified),-34,35*,+
O=C(NC1CC1)C1=C[C@@H](c2csc3ccccc23)C[C@@H](OCCCCO)O1,nt,-7,nt
CCOc1ccc(C(=O)c2cc([N+](=O)[O-])ccc2Cl)cc1,-31,-13,nt
COc1ccc(-c2cn3cccnc3n2)cc1F,7,nt,nt
Cc1nn(CCC(N)=S)c2nc(-c3cccs3)cc(C(F)(F)F)c12,-2,nt,nt
COc1ccc(NCc2ccc([N+](=O)[O-])s2)c(OC)c1,76*,nt,nt
COC(=O)CC(=O)CSc1nc2c(cc1C#N)CCCCC2,-16,138*,+
CCN(CC)c1nc(N)c2c(N)nc3c(c2c1C#N)CC(c1ccccc1)O3 (stereo unspecified),-12,-95,nt
N#C/C(=C\c1ccc(OCC(N)=O)cc1)c1ccccc1,-7,nt,nt
Cc1ccc(O)c(-c2cc(C(=O)Nc3ccc(S(=O)(=O)Nc4nc(C)cc(C)n4)cc3)[nH]n2)c1,-5,nt,nt
Cc1cccn2c(=O)c3cc(C#N)c(=O)n(-c4c(C)n(C)n(-c5ccccc5)c4=O)c3nc12,-28,10,nt
Cc1c(CCC(=O)O)c(=O)oc2cc(O)ccc12,-8,128*,+
CCOC(=O)c1sc2nc(N3CCOCC3)c3c(c2c1N)CCCC3,-2,-184,nt
O=c1c2cnn(-c3ccc(F)cc3)c2ncn1Cc1ccccc1,10,7,nt
COc1ccc(C(=O)Nc2ccc([N+](=O)[O-])cn2)c(OC)c1,-16,nt,nt
SMILES,YopH inh,RmlCD inh mix,RmlCD fluor art
Cc1nc2c(c3c1[nH]c1ccccc13)C(O)CC(C)(C)C2 (stereo unspecified),-28,nt,nt
Cc1ccc(Nc2nnc(-c3ccncc3)s2)c(Br)c1,-19,nt,nt
COCC(C)OC(=O)c1c(N)n(Cc2ccco2)c2nc3ccccc3nc12 (stereo unspecified),-46,56*,+
COc1ccccc1-c1c(C)oc2c(CN3CCN(C)CC3)c(O)ccc2c1=O,-36,43*,+
NC(=O)C(c1ccc(Cl)cc1)c1ccc(Sc2ccc(Cl)cc2)nn1 (stereo unspecified),9,9,nt
CCCCc1cc(=O)oc2cc(OCc3nn[nH]n3)c(Cl)cc12,-14,20,nt
Cc1c(C(=O)Nc2ccc(F)cc2)c2ccccn2c1CCc1ccncc1,-22,nt,nt
NC(=O)C1CCCN(C(=S)Nc2cccc3ccccc23)C1 (stereo unspecified),-19,nt,nt
COc1ccc(NCc2ccc([N+](=O)[O-])s2)cc1,48,nt,nt
COCCN(CCOC)Cc1c(O)ccc2c3c(c(=O)oc12)CCC3,-42,158,nt
Cc1ccc(C(=O)N2C(=S)C(c3ccc(F)cc3)=NC23CCN(C)CC3)cc1,77*,nt,nt
O=C(C1=C(c2ccccc2)C(=O)c2ccccc2C1=O)c1ccccc1,-30,nt,nt
CCOC(=O)C1=C(C)N(CCCC(=O)O)C(=O)NC1c1ccc(C(F)(F)F)cc1 (stereo unspecified),nt,8,nt
CCOc1ccc(C2C(C#N)=C(N)SC(N)=C2C#N)cc1OC,-32,-2,nt
O=C(O)CCN1C(=O)c2ccccc2C1=O,3,-7,nt
COc1ccc2oc(=O)c(C(=O)n3ccc(C)n3)cc2c1,5,111*,+
N#Cc1c(N)n(CCOC(=O)c2cccc(Br)c2)c2nc3ccccc3nc12,-26,7,nt
O=c1cc(-c2ccc([N+](=O)[O-])cc2)nc2cc(-c3ccc(F)cc3)[nH]n12,-12,nt,nt
Cc1cc(=O)oc2c(CN3CCCCC3)c(O)c(Cl)cc12,15,94*,+
CCOC(=O)c1cc2ccc(OC(=O)c3ccco3)cc2oc1=O,-47,+,+
COC(=O)Cc1c(C)c2ccc(OC(=O)c3ccccc3)cc2oc1=O,-3,64*,+
CCCCOCCCn1c(N)c(C(=O)OCCOC)c2nc3ccccc3nc21,-4,57*,+
O=C(CN1N=C(c2ccccc2)CCC1=O)NCc1ccco1,-5,nt,nt
COCCOC(=O)c1c(N)n(Cc2ccccc2)c2nc3ccccc3nc12,5,54,nt
